Screening results: PubChem BioAssay, National Center for Advancing Translational Sciences (NCATS)
This is one part of a sample in which hits are shown more often than they occur.
L3MBTL1 inh: L3MBTL1 (human) inhibition; Q9Y468; hit rate 0.66% among 230,000; AlphaScreen L3MBTL1–H3K9me1 peptide binding; Potency, µM (series often up to 57.1 µM), for the others: at the highest dose activity, negative = inhibition, usual class: inhibitors; note: nearly all actives have a fitted effect of over 60% in size
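AlphaScreen assay: L3MBTL1 (50 nM final) was preincubated 30 min at room temperature with biotinylated H3(1-15)K9me1 peptide (75 nM final), then 30 min with library compounds; streptavidin donor and nickel chelate acceptor beads (10 ug/mL final) added, 30 min dark.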
TDP1 block: blocks human tyrosyl-DNA phosphodiesterase 1 | AID 485290 | hit rate 0.28% among 350,000 | Q9NUW8 | recombinant TDP1, AlphaScreen DNA substrate cleavage | Potency, µM (highest dose often 130 µM), for the others: top-dose activity change, negative = inhibition, hits mostly inhibitors; note: nearly all actives have a fitted effect of over 40% in size
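Enzyme-compound mixtures sat 15 min at room temperature, followed by a 5 min reaction with 15 nM final substrate and 10 min with AlphaScreen beads. Recombinant human Tdp1 was used at 1 nM final.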
BLM inh: Bloom syndrome helicase (human) inhibition; AID 2528; hit rate 0.2% among 350,000; Potency, µM (doses to about 56.1 µM), without a hit: at the top dose activity change, negative = inhibition, most hits filed as inhibitors; recombinant BLM DNA unwinding, fluorescence dequenching;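 note: plate controls were vehicle for no effect and no enzyme for full effect; nearly all actives have a fitted effect of over 35% in size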
RECQ1 helicase: RECQ1 (human) helicase inhibition | P46063 | RECQ1 DNA unwinding, red fluorescence kinetic read | Potency, µM (doses to about 57.3 µM), without a hit: at the highest dose activity, negative = inhibition, hits mostly inhibitors | hit rate 0.54% among 240,000 | AID 2549;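 note: plate controls were vehicle for no effect and no enzyme for full effect; nearly all actives have a fitted effect of over 30% in size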
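50 nM RECQ1T1 preincubated 15 min with compound in Tris pH 8.0 buffer with MgCl2, DTT, Tween-20 and 2.5 ug/ml poly(dI-dC); started with 200 nM TAMRA/BHQ-2 forked duplex and 2 mM ATP. Unwinding read as fluorescence (525/598 nm), two reads 2 h apart.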
KDM4E inh: inhibitors of human JMJD2E histone demethylase. JMJD2E catalytic domain, FDH-coupled NADH fluorescence (FDH is formaldehyde dehydrogenase). Potency, µM (series often up to 57.1 µM), for inactives: at the highest dose activity change, negative = inhibition, usual class: inhibitors. hit rate 1.6% among 230,000; active = well fitted inhibition curve with a large enough effect, not every such curve was filed as active; inconclusive = small, poorly fitted or top-dose-only effect, or another doubt; inactive = no such curve, though single readings can be large or run the other way;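 note: 0% = wells with enzyme and -100% = buffer wells without enzyme; nearly all actives have a fitted effect of over 50% in size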
Target sequence (B2RXH2 1-337 limits assumed): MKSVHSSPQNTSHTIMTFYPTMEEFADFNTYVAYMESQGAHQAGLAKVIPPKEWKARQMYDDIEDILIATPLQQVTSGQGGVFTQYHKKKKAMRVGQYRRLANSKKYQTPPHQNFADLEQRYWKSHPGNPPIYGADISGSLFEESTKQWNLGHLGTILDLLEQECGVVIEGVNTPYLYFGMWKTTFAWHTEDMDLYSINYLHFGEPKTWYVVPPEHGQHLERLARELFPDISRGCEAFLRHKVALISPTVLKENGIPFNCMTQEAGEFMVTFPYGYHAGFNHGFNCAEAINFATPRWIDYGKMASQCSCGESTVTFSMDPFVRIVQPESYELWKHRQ
APE1 inh: blocks human APE1 abasic DNA cleavage; Potency, µM (top dose mostly 65.8 µM), inactives show at the highest dose activity change, negative = inhibition, hits mostly inhibitors; AID 2517; P27695; hit rate 0.35% among 350,000; recombinant APE1, TAMRA/BHQ-2 abasic DNA cleavage fluorescence;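 note: plate controls were vehicle for no effect and reference inhibitor for full effect; nearly all actives have a fitted effect of over 55% in size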
Target sequence (P27695 whole entry, looked up): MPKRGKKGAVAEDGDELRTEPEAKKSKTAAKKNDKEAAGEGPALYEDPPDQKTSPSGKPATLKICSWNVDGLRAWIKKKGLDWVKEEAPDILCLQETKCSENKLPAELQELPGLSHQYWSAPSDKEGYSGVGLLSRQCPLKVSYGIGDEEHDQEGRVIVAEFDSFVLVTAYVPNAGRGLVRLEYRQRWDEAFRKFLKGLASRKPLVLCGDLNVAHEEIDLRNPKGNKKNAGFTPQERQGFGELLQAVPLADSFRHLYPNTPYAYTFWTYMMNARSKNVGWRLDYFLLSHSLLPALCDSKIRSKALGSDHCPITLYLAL
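Measures dequenching upon AP-site incision of a 5'-TAMRA/3'-BHQ-2 THF-containing duplex, 50 nM; human APE1 0.75 nM after 15 min room-temperature exposure to compound; kinetic three-point read at one-minute spacing.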
Numbers without * were called inactive; i = inactive; ? = inconclusive; . = not tested or not shown; ! = a repeat was not active; [ ] = remark or other dose. Unless noted, calls come from the whole dose curve; as a rule, active = well fitted curve in the direction sought with a large enough effect; inconclusive = small, poorly fitted or top-dose-only effect, or another doubt; inactive = no such curve, though single readings can be large; an effect the other way counts as inactive or inconclusive. Unless noted, % is set by controls: 0 for no effect and ±100 for the full control effect; potency is the fitted concentration of half-maximal effect.

SMILES | L3MBTL1 inh | TDP1 block | BLM inh | RECQ1 helicase | KDM4E inh | APE1 inh
Cc1cc(C)c(C)c(S(=O)(=O)N[C@@H](C)C(=O)OCc2cc(=O)n3cc(Br)ccc3n2)c1C | 13µM* | -1% | -25% | 24% | ? | -2%
Cc1ccccc1NC(=O)Cn1nc(C(=O)O)c2ccccc2c1=O | . | -1% | -1% | . | . | 35%
Cc1onc(-c2ccccc2)c1C(=O)N/N=C/c1ccc(O)c([N+](=O)[O-])c1 | . | 5% | 0% | . | . | 37%
Cc1noc(CN(C)c2ncnc3ccc(-c4ccc5c(c4)OCO5)cc23)n1 | . | -6% | . | . | . | .
O=C(Nc1ccccc1F)c1coc(=O)c(Br)c1 | . | 20µM* | 68% | ? | ? | ?
Cc1cccc(N2CCN(C(=O)/C=C/c3cccs3)CC2C)c1 (centres undefined) | . | 2% | -7% | i | -2% | 9%
COc1ccc(CN(Cc2ccccc2)C(=O)c2cccc(C#N)c2)cc1COc1ccc(NC(C)=O)cc1 | . | 0% | . | . | . | .
Oc1cccc(/C=N/NC(=S)NCCN2CCOCC2)c1O | 10µM* | 5% | -1% | 13µM* | 25µM* | ?
Cn1cnnc1SCC(=O)c1ccc(O)c(O)c1 | -5% | ? | -3% | 8% | 10µM* | -9%
O=C(CSc1nnc(COc2ccccc2)n1Cc1ccco1)NCc1ccco1 | ? | . | -25% | -22% | -4% | ?
Cc1cc(C(=O)N2CCN(S(=O)(=O)c3ccccc3C#N)CC2)c(C)o1 | -3% | 1%[56.1 µM] | . | . | . | 24%
N=C1/C(=C\c2ccc(OC(=O)c3ccc(F)cc3)cc2)C(=O)N=C2SC(N3CCOCC3)=NN12 | . | 56µM* | -8% | . | . | -25%
CCc1cccc(-n2nnc(-c3nsc(NC(=O)c4cccs4)n3)c2C)c1 | . | 3% | -1% | . | . | .
O=C1OC2(c3ccccc31)c1cc(I)c(O)c(I)c1Oc1c2cc(I)c(O)c1I | 3.2µM* | 29% | 22µM* | 28µM* | . | 27µM*
COc1ccc(N(CC(=O)N/N=C/c2cccc(OC)c2OC)S(=O)(=O)c2ccccc2)cc1 | . | . | -7% | . | . | -6%
CCCn1c(NC(=S)Nc2ccccc2)nc2ccccc21 | ? | 7% | 5% | -8% | -14% | 14%
CC(=O)c1ccc(NC(=O)C2CCCN(S(=O)(=O)c3cn(C)cn3)C2)cc1 (centres undefined) | . | 4% | -2% | . | . | .
O=C1c2cccc3cccc(c23)C(=O)N1CC1CCN(CC(O)COCc2ccc3c(c2)OCO3)CC1 (centres undefined) | 4µM* | 5% | 124% | 9% | ? | 9%
Cc1cccc(N2CCN(C(=O)CSc3ccsc3[N+](=O)[O-])CC2C)c1 (centres undefined) | 32µM* | 0% | -17% | -8% | 5% | -1%
O=C(Nc1nnc(COc2ccc(Cl)cc2)s1)c1ccco1 | -4% | 79µM* | -8% | 7% | ? | -2%
COc1ccc(N(C)S(=O)(=O)c2ccc3c(c2)CCC(=O)N3)cc1 | 4% | -11% | -6% | -3% | -1% | 14µM*
O=C(C1CCN(S(=O)(=O)Cc2ccccc2)CC1)N1CCN(c2ccc(F)cc2)CC1 | . | 3% | -4% | . | . | .
CC(=O)NCCNc1ncncc1-c1ccccc1C | . | . | 2% | i | . | -2%
COc1ccc(Cc2nnc(N/N=C/c3ccc(O)cc3O)[nH]c2=O)cc1OC | 3.5µM* | 0% | -13% | 3% | -1% | -3%
CCOc1cc(-c2ccc(OC(=O)c3ccc(C)cc3)c(OC)c2)cc(=O)c2c(C)oc(C)c12 | . | 10% | -10% | . | . | .
SMILES | L3MBTL1 inh | TDP1 block | BLM inh | RECQ1 helicase | KDM4E inh | APE1 inh
CCc1cc2c(s1)c1cnn(Cc3ccccc3F)c(=O)c1n2C | . | -1% | . | . | . | .
O=C(NO)c1ccccc1O | 6% | 6% | -4% | 0% | 10µM* | 9%
COc1cccc(/C=N/NC(=O)CNC(=O)c2ccco2)c1O | 4% | 7% | -4% | -4% | 14µM* | 1%
O=C(O)CCNc1ccc(NCCC(=O)O)c2c1C(=O)c1ccccc1C2=O | . | . | ? | . | . | 6.7µM*
COc1ccc(NCc2ccc([N+](=O)[O-])s2)cc1 | ? | 12% | -6% | -5% | ? | 32µM*
COc1cc(-c2cc(=O)c3c(O)cc(O)cc3o2)ccc1O | 2% | 10% | 2% | -8% | 2% | -6%
N#Cc1nc(Nc2cccc([N+](=O)[O-])c2)nc(NC2CCCC2)n1 | . | 4% | . | . | . | .
c1ccc(-c2cn(C[C@H]3CC[C@H](Cn4cc(-c5ccccn5)nn4)O3)nn2)nc1 | 0.28µM* | . | 0% | . | . | 0%
O=C(N/N=C\c1c(O)ccc2ccccc12)c1ccc(O)cc1 | -5% | . | -17% | . | . | -19%
COC1=C(N)C(=O)c2nc(-c3nc(C(=O)O)c(C)c(-c4ccc(OC)c(OC)c4O)c3N)ccc2C1=O | 20µM* | -3% | 3.5µM* | -17% | 331% | -10%
Cc1sc2c3ccsc3ccc2[n+]1C | . | 10% | -7% | -6% | 25µM* | 12%
CCOc1ccccc1C(=O)N/N=C/c1coc2ccc(C)cc2c1=O | . | 35µM* | -11% | . | . | -13%
CN1/C(=C/c2cc[n+](C)c3ccccc23)C=Cc2ccccc21 | . | 10% | ? | ? | 11µM* | -3%
Cc1ccc(NC(=O)CN2C(=O)N/C(=C/c3cc(C)n(-c4ccc(C(=O)O)cc4)c3C)C2=O)cc1 | . | . | -6% | 40µM* | ? | ?
O=C(Sc1cccc2cccnc12)c1ccc(F)cc1 | 4.5µM* | 0% | -3% | -9% | ? | 21%
CCCCCC(=O)Cc1cc(O)cc2c1C(=O)Oc1cc(O)c(C(=O)O)c(CCCCC)c1O2 | . | . | ? | 16µM* | ? | 6%
CC1CCN(C(c2ccccc2)c2sc3nc(-c4ccco4)nn3c2O)CC1 (centres undefined) | . | 3% | 2% | . | . | .
C/C(=N\Nc1ccc(Cl)c(C(=O)O)c1)c1ccc(N2CCOCC2)cc1 | . | . | 0% | . | . | 3%
CCOC(=O)C1Nc2ccc(Br)cc2C2C=CCC12 (centres undefined) | -28% | . | -8% | . | . | 14%
COc1cccc(C2c3c(ncn(-c4ccccc4C)c3=N)Oc3ccc4ccccc4c32)c1 (centres undefined) | . | 4% | . | . | . | .
COc1cccc(/C=N/NC(=O)C[n+]2ccccc2)c1O | 16µM* | 8% | -5% | ? | 14µM* | -4%
CCOC(=O)N/N=C1/C[C@@H](O)[C@@H](O)[C@@H]2[C@@H]3C(=O)N(c4cccc(Oc5ccccc5)c4)C(=O)[C@H]3CC[C@@H]12 | . | 4%[21 µM] | -1%[12.4 µM] | i[11.5 µM] | . | 11%[12.4 µM]
CC(=O)N[C@@H](Cc1c[nH]c2ccccc12)C(=O)O | . | -7% | -8% | -9% | ? | 0%
O=C(CC1Sc2ncnn2C1=O)Nc1ccc(Br)cc1 (centres undefined) | 3% | -2% | 0% | i | 2.2µM* | -10%
CCN(CC)c1ccc(N=Cc2ccc([N+](=O)[O-])o2)cc1 | ? | 11% | -6% | ? | 2.8µM* | ?
Oc1cc(Nc2ccncc2)cc2cccnc12 | 22µM* | 3% | . | . | . | 16%
